Source: PubChem
Rows were chosen to be rich in hits. Some 18% of all compounds tested hit in one or more screens of this group.
PLK1 PBD block – inhibitors of human PLK1 polo-box domain binding; Plk1 PBD binding of FITC phosphopeptide, fluorescence polarization; Potency, µM, hits mostly inhibitors; 2.8% of 360,000 active; further: series mostly up to about 57 µM; nearly all actives have a fitted effect of over 65% in size
Target sequence (P53350 whole entry, looked up, the tested form may be a part): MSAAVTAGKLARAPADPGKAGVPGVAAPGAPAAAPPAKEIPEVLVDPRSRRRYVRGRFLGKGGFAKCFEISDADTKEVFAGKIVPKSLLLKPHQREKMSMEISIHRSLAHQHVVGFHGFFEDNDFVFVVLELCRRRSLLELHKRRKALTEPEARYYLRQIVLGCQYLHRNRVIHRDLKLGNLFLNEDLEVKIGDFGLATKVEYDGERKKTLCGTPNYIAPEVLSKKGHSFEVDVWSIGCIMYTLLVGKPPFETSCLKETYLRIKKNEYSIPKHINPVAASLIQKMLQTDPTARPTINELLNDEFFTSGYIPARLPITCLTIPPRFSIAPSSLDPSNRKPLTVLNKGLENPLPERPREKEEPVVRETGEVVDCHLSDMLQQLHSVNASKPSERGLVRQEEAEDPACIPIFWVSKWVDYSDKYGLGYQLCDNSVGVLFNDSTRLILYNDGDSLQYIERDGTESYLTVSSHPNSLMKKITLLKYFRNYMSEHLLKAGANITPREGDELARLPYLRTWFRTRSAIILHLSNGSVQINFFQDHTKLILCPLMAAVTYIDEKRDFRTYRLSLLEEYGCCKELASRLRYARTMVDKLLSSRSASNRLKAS
KAT2A inh – GCN5L2 (KAT2A) acetyltransferase inhibition; Q92830; 0.21% of 390,000 active; Potency, µM (highest dose often 58.9 µM), usual class: inhibitors; GCN5L2 HAT assay, ThioGlo1 CoA-SH fluorescence
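Titration-based screen in which CoA formation is detected via maleimide probe ThioGlo1 (50uM) turning fluorescent on thiol reaction; substrates H3(1-25) 75uM and acetyl-CoA 70uM, GCN5L2 20nM, 20 min incubation at room temperature.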
DT40 TDP1 no CPT – qHTS for Inhibitors of human tyrosyl-DNA phosphodiesterase 1 (TDP1): qHTS in cells in absence of CPT. DT40 Tdp1-/- hTDP1 cells, no CPT, ATP luminescence, 48 h. Potency, µM (titrated, usually from 46.2 µM), usual class: inhibitors. 15% of 420,000 active. AID 686978, 2013; further: nearly all actives have a fitted effect of over 55% in size
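DT40 Tdp1-/-;hTDP1 cells, no CPT (DMSO vehicle only), 400 cells/well; compounds pin-transferred; ≥48 hr, 37 °C; CellTiter-Glo 30 min RT dark, luminescence read.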
DT40 TDP1 CPT – DT40-hTDP1 cell growth loss with CPT. chicken DT40 Tdp1-/-;hTDP1 cells + 20 nM CPT, ATP luminescence, 48 h. Potency, µM (titrated, usually from 46.2 µM), usual class: inhibitors. 12% of 420,000 active. AID 686979; further: nearly all actives have a fitted effect of over 55% in size
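Cell growth measured by CellTiter-Glo luminescence after a minimum 48 h, 37 C compound exposure with 20 nM CPT in Tdp1-knockout DT40 cells stably expressing hTDP1, seeded 400/well; qHTS titration format.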
VDR inh – blocks the human vitamin D receptor; P11473; VDR-SRC2-3 peptide fluorescence polarization, 2 h; Potency, µM, hits mostly inhibitors; 0.93% of 400,000 active
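After 23 nl compound addition and a short centrifugation, plates sat for 2 hours at ambient temperature; polarization of fluorescence then indicated loss of VDR binding to peptide SRC2-3.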
TDP1 block – TDP1 (human) enzyme inhibition; Potency, µM (highest dose often 130 µM), most hits filed as inhibitors; Q9NUW8; AID 485290; recombinant TDP1, AlphaScreen DNA substrate cleavage; 0.28% of 350,000 active; further: nearly all actives have a fitted effect of over 40% in size
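Tdp1 1 nM final; 15 min RT w/ cpd; substrate 15 nM, 5 min; beads 10 ug/ml, 10 min; AlphaScreen read. Neg ctrl: no enzyme.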
A number is an active result; - = inactive; ? = inconclusive; . = no result given; [ ] = another dose, or the depositor's remark. The call rests on the fitted dose curve; in most records, active means well fitted curve in the direction sought with a large enough effect; inconclusive means small, poorly fitted or top-dose-only effect, or another doubt; inactive means no such curve, though single readings can be large; an effect the other way counts as inactive or inconclusive.

SMILES | PLK1 PBD block | KAT2A inh | DT40 TDP1 no CPT | DT40 TDP1 CPT | VDR inh | TDP1 block
CC[N+](CC)(CCCNC1=CC(=O)C(NCCC[N+](CC)(CC)Cc2ccccc2)=CC1=O)Cc1ccccc1 | . | - | - | - | - | -
COc1ccccc1OC(=O)Oc1ccccc1OC | - | - | ? | - | - | -
CC1CCCC(NC(=O)CNC(=S)N2CC3CC(C2)c2cccc(=O)n2C3)C1C (stereo not given) | - | - | - | - | - | -
O=C1NC(=O)C(CCc2ccncc2)(CCc2ccncc2)C(=O)N1Cc1ccc(F)cc1 | ? | - | ? | 15µM | - | -
COC(=O)C1=C(c2ccccc2)C[C@@H]2CC[C@H]1N2C(=O)N1CCC(C)CC1 | - | . | 15µM | ? | - | .
Cc1oc(-c2ccccc2Cl)nc1CN1C(=O)CN=C(c2ccccc2)c2cc(Cl)ccc21 | . | - | ? | ? | - | -
CCOC(=O)[C@]12Cc3ccccc3[C@H]1N(Cc1ccccc1)C(=O)c1cc(F)c(F)cc12 | ? | . | 23µM | ? | . | .
CCCCCn1c(=O)c(C(=O)Nc2cc(C)ccn2)c(O)c2ccccc21 | - | - | 7.31µM | 7.31µM | - | .
COC(=O)C1=C(c2cccc(OCc3ccccc3)c2)C[C@@H]2CC[C@H]1N2C(=O)NCCOc1ccccc1 | - | - | 20.6µM | ? | - | -
CCOc1cc2c(cc1OCC)-n1cccc1C(c1ccc(OC)cc1)NC2 (stereo not given) | - | - | 18µM | ? | - | .
Cc1ccc(C)c(N2CCN(C(=O)CCNS(=O)(=O)c3ccc4c(c3)oc(=O)n4C)CC2)c1 | - | - | ? | ? | - | -
CC1(C)Cc2c(sc3nc4n(-c5ccccc5)c(=O)c(CCC(=O)O)nn4c(=O)c23)CO1 | - | - | - | ? | - | -
Cc1nc2ccc(Nc3nc4cc(S(=O)(=O)N5CCOCC5)ccc4o3)cc2s1 | 4.7µM | - | 18µM | 16µM | - | -
COc1cccc(CSc2nc(-c3ccccc3OC)nc3c2Cc2c(CO)cnc(C)c2O3)c1 | . | - | 3.7µM | 5.8µM | - | -
Cc1ccc(-n2cc(CNC(C)Cc3cnccn3)c(-c3cccc(C)c3)n2)cc1 (stereo not given) | - | - | 12µM | 13µM | - | -
CSc1ccccc1NP1(=O)OCC(C)([N+](=O)[O-])CO1 (stereo not given) | - | . | ? | - | - | .
CCN1C[C@]2(COC)CC[C@H](O)[C@@]34[C@@H]5C[C@H]6[C@@H](OC)[C@H]5[C@](O)(C[C@@H]6OC)[C@@](O)([C@@H](OC)[C@H]23)[C@@H]14 | . | - | . | . | - | -
CCOC(=O)Cn1cc(C(=O)c2ccccc2)c2ccccc21 | - | - | - | - | - | -
C[N@+]12CCCC[C@@H]1CCC(=C(c1cccs1)c1cccs1)C2 | . | . | 19µM | 27µM | . | .
Cc1ccccc1-n1c(/C=C/c2ccc(N(C)C)cc2)nc2ccccc2c1=O | . | - | 13µM | 16µM | - | -[12.3 µM]
Cc1nc2ccccc2c(=O)n1-c1c(Cl)cccc1Cl | - | . | 18µM | 23µM | . | .
c1ccc(N2CCC3(CCNCC3)CC2)cc1 | . | - | 18.4µM | - | ? | .
O=C(NCCc1ccc(F)cc1)C(=O)NCC(c1cccs1)S(=O)(=O)c1ccc(Cl)cc1 (stereo not given) | . | - | 11.6µM | 14.6µM | - | -
CCOCCSc1nc2c(c(-c3cccs3)c1C#N)CC/C2=C/c1cccs1 | - | - | ? | ? | - | -
Cc1cccc(-n2c(C)nc3ccccc3c2=O)c1C | - | - | 21µM | 5.8µM | - | -
SMILES | PLK1 PBD block | KAT2A inh | DT40 TDP1 no CPT | DT40 TDP1 CPT | VDR inh | TDP1 block
CCc1ccc(-n2c(O)c(C=NCCN(CC)CC)c(=O)[nH]c2=O)cc1 | ? | - | - | - | - | -
CCOC(=O)N1CCN(CC(O)COCCC23CC4CC(CC(C4)C2)C3)CC1 (stereo not given) | - | -[0.501 µM] | 29µM | 12µM | - | -
Cc1ccccc1-n1c(C)cc(/C=C2/C(=O)NC(=O)N(Cc3ccco3)C2=O)c1C | - | - | ? | - | - | -
Nc1nc2ccc(Cl)cc2c2nc(-c3ccco3)nn12 | . | ? | 8.9µM | 6.3µM | ? | -
Cn1c(=O)n(C)c2cc(CNCCc3ccc(F)cc3)ccc21 | . | - | 26µM | 16µM | - | -
CC(C)(C)OC(=O)NCc1ccc(CNC(=O)c2[nH]cnc2C(=O)Nc2ccccc2F)cc1 | - | . | 7.3µM | 13µM | . | .
CCCCCCCCCCCCCC(=O)OC1C(C)[C@@]2(O)C(C=C(CO)C[C@]3(O)C(=O)C(C)=C[C@H]23)[C@@H]2C(C)(C)[C@]12OC(C)=O (stereo not given in full) | . | - | ? | ? | - | -
COc1ccc(OC)c(CC(=O)O)c1 | - | - | - | - | - | -
COC(=O)COc1ccc(C[C@@H](C)NC[C@H](O)c2cccc(Cl)c2)cc1 | . | - | . | . | - | -
CCN(CC)c1ccc(N=Cc2c(O)n(Cc3ccco3)c(=O)[nH]c2=O)cc1 | - | - | - | - | - | -
CC(C)C(=O)N1CCC(CN=Cc2c(O)n(C3CCCCC3)c(=O)n(C3CCCCC3)c2=O)CC1 | - | - | 23µM | ? | - | -
Cc1ccccc1Cn1cccc(C(=O)Nc2nc3ccccc3s2)c1=O | . | - | 16.4µM | 16.4µM | - | -
CC(Nc1cc(C)cc(C)c1)=[N+](C)CCNS(=O)(=O)c1ccc(Cl)cc1 | - | ? | - | 13µM | - | -
Cc1ccc(-n2nc3c(N4CCC(C(=O)NCCc5ccccc5)CC4)nnc(C)c3c2C)cc1 | . | - | 5.8µM | 4.6µM | - | -
COc1ccc2c(C(=O)c3ccc(Cl)cc3)c(C)n(CC(=O)O)c2c1 | . | . | - | - | . | .
CCn1cc2nc(SCc3c(F)cccc3Cl)n(CCc3ccccc3)c(=O)c2n1 | . | - | 23µM | 15µM | - | -
CN1[C@@H]2CC[C@H]1CC(O)C2 (stereo not given in full) | . | - | . | . | - | -
COc1ccc(C(=O)CN2CCOCC2)cc1 | . | . | - | - | . | .
CC(C)C[C@H]1COc2cc(N3CCN(C)CC3)ccc2S(=O)(=O)N1 | - | . | ? | - | . | .
COC(=O)C1=C(c2ccc(F)cc2OCc2ccccc2)C[C@@H]2CC[C@H]1N2C(=O)NCc1ccccc1C(F)(F)F | - | - | ? | ? | - | -
CN1C(=O)N(C)C(=O)C2(Cc3c(ccc4ccccc34)N(C)C2)C1=O | 8.4µM | - | ? | ? | - | -
